PubChem BioAssay AID584 (National Center for Advancing Translational Sciences (NCATS), 2007)
The campaign covered roughly 71,000 compounds. About 65 (0.09%) were called active. Shown is part of a subset that was picked to be rich in actives. Values without a mark were called inactive. The call rests on the fitted dose curve; in most records, active means well fitted curve in the direction sought with a large enough effect; inconclusive means small, poorly fitted or top-dose-only effect; inactive means flat fitted curve, though single readings scatter.

Target: Beta-lactamase (Escherichia coli (strain K12)) (UniProt P00811)
Test: Promiscuous and Specific Inhibitors of AmpC Beta-Lactamase (assay with detergent)
Conditions: purified AmpC, nitrocefin hydrolysis with detergent; series mostly up to 28.7 µM; activity change, negative = inhibition: at the top concentration
Description: NIH Molecular Libraries Screening Centers Network [MLSCN]
NIH Chemical Genomics Center [NCGC]
PI Name: Shoichet, Brian K.
This aggregation profiling approach exploits the sensitivity of aggregate formation to detergent. Inhibition of b-lactamase is measured in the presence and absence of 0.01% Triton X-100. This particular assay had the prescence of 0.01% Triton X-100. See Pubchem assay "Promiscuous and Specific Inhibitors of AmpC Beta-Lactamase (assay without detergent)" for related screen. Compounds that inhibit only in the absence of detergent are considered likely promiscuous aggregators.
A screen of 1,030 compounds was performed in Brian Shoichet's lab in 96-well format. AmpC activity was measured by following the absorbance at 480 nm. Nitrocefin is a chromogenic substrate: while nitrocefin is yellow (lmax 390 nm), the product of its hydrolysis is red (lmax 486 nm, 17,000 M-1). AmpC beta lactamase was provided by Brian Shoichet and Brian Feng, UCSF.
NCGC Assay Protocol Summary:
20 mM phosphate buffer, pH 7.0
Triton X-100: No Detergent screen: 0.0001%, Detergent screen: 0.01%.
Buffer in columns 3 and 4 as negative control (no enzyme).
5.3 nM AmpC in columns 1, 2, 5-48. Titration of UCSF compound 9 control (from 10 mM, then 1:2) pin-transferred to column 2. Column 1 is neutral (100% activity).
Six uL of reagents were dispensed to 1536-well Greiner black clear bottom plates. Compounds and controls (23 nL) were transferred via Kalypsys PinTool. The plates were incubated for 15 min at room temperature, and then 2 uL of 800 uM solution of nitrocefin was added to start the reaction. The plates were immediately transferred to and read every 20 seconds for 4 min on ViewLux (Perkin-Elmer) High-throughput CCD imager using 480 nm absorbance protocol. During dispense, reagent bottles were kept submerged into 4 deg C water bath.
Keywords: NIH Roadmap, MLSCN, MLI, MLSMR, qHTS, NCGC, AmpC Beta-Lactamase, Aggregation
On the % scale 0 is the no-effect control and ±100 the full control effect; potency means the concentration at half of the fitted maximal effect.

Sequence of Beta-lactamase (Escherichia coli (strain K12)) (P00811 whole entry, looked up): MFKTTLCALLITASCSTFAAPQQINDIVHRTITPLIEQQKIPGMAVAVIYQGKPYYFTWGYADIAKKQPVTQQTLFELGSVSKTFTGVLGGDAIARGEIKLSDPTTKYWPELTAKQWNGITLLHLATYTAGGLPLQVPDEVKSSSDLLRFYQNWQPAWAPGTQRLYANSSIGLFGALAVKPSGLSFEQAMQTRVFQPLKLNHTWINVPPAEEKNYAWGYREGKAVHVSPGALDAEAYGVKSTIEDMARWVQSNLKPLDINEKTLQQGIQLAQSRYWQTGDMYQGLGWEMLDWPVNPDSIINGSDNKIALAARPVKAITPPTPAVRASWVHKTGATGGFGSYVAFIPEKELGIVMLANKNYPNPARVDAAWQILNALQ

Going from `CCOc1cc(C(=O)N2CCc3cc(OC)c(OC)cc3C2)ccc1OC(F)F` to `COc1cccc(-n2c(SCC(=O)NC3CCCCC3)nc3n[nH]c(C)c3c2=N)c1`, the “activity change, negative = inhibition” value rises from -2.69% to 3.34%.

Going from `C=C(C)COc1ccc(-c2n[nH]c(C)c2-c2ccccc2OC)c(O)c1` to `COc1ccc2[nH]cc(CCNc3cc(-c4ccccc4CN(C)C)ncn3)c2c1`, the “activity change, negative = inhibition” value rises from 3.39% to 9.4%.

Going from `CC(C)(C)n1nnnc1C(c1ccc2ncccc2c1)N1CCSCC1` (stereo not given) to `Cc1cccc(N2CCN(C(c3ccccc3)c3nnnn3CC3CCCO3)CC2)c1C` (stereo not given), the “activity change, negative = inhibition” value rises from -3.81% to -2.94%.

Compared with `CCc1nnc(NC(=O)c2ccc(S(=O)(=O)NC3CCCCC3)cc2)s1`, `CC(=O)Oc1ccc(C(=O)Nc2nccs2)cc1` is lower in “activity change, negative = inhibition” value: 10.1% for the first, 9.77% for the second.

Compared with `Cc1cccc2cc(CN(Cc3nnnn3Cc3ccccc3)C3CCCC3)c(=O)[nH]c12`, `CCCn1c(-c2ccc(F)cc2)nc2c(NC3CCN(Cc4ccccc4)C3)nc(C)nc21` (stereo not given) is lower in “activity change, negative = inhibition” value: 30.9% for the first, 13.7% for the second.

Compared with `CCS(=O)(=O)N1CCCC(C(=O)NCCCN(C)Cc2ccccc2)C1` (stereo not given), `Cc1ccc(S(=O)(=O)N2CCC(C(=O)N[C@@H](C)C(=O)NCc3ccccc3)CC2)cc1` is higher in “activity change, negative = inhibition” value: -2.63% for the first, -0.931% for the second.

First: CC1=CC(=O)C2=C(C)C[C@H](O)[C@@H]3[C@@H](OC(=O)[C@H]3C)[C@H]12
Second: CC(C)(O)[C@H]1[C@H]2OC(=O)[C@@H]1[C@]1(O)C[C@H]3O[C@]34C(=O)O[C@H]2[C@]14C
The “activity change, negative = inhibition” value of the first is lower: 0.4% for the first, 7.4% for the second.

First: Cc1ccc(N2C(=O)c3oc4ccccc4c(=O)c3C2c2cccnc2)nc1 (stereo not given)
Second: Cc1ccc(-n2nc(-c3ccco3)cc2C(=O)NCc2cccnc2)cc1
The “activity change, negative = inhibition” value of the first is higher: 12.4% for the first, -4.9% for the second.

Going from `O/N=C1\CC2(Cc3nonc31)OCCO2` to `CC(C)(C)C(=O)CCN1C(=O)C2(OCCO2)c2ccccc21`, the “activity change, negative = inhibition” value falls from -0.261% to -1.15%.

First: Cn1c(=O)c(-c2ccccc2)nc2cnc(N3CCNCC3)nc21
Second: COc1ccc(-n2ncc3c(N4CCCc5ccccc54)ncnc32)cc1
The “activity change, negative = inhibition” value of the first is higher: -2.9% for the first, -4.66% for the second.

Going from `CCOC(=O)CSc1nnc(CNc2nc(-c3ccccc3)cs2)n1C` to `CCS(=O)(=O)n1nc(-c2ccccc2)nc1SCc1ccccc1`, the “activity change, negative = inhibition” value falls from 6.67% to -2.9%.

Compared with `N#Cc1ccccc1-c1ccc2ncnc(NCc3cccnc3)c2c1`, `CCOc1ccc2nc(NCCNS(=O)(=O)c3ccccc3)c(C#N)cc2c1` is higher in “activity change, negative = inhibition” value: 0.3% for the first, 7.14% for the second.

First: NC(=O)c1ccc(OC[C@H](O)CN2CC=C(c3ccc(F)cc3)CC2)cc1
Second: CCC(=O)c1ccc(OCC(O)CN2C(=O)NC(C)(C)C2=O)cc1 (stereo not given)
The “activity change, negative = inhibition” value of the first is lower: -3.1% for the first, 10.9% for the second.

First: O=C1N(Cc2ccc3c(c2)OCO3)c2ccccc2C1(O)c1c[nH]c2ccccc12 (stereo not given)
Second: CC(C)(C)NC(=O)C(c1ccncc1)N(C(=O)CNC(=O)c1ccco1)c1ccc2c(c1)OCO2 (stereo not given)
The “activity change, negative = inhibition” value of the first is higher: 1.62% for the first, -3.56% for the second.

Going from `O=C(NC12CC3CC(CC(C3)C1)C2)N1CCCC(CO)C1` (stereo not given) to `O=C(O)CSCNC(=O)CC12CC3CC(CC(C3)C1)C2`, the “activity change, negative = inhibition” value rises from -4.1% to -1.26%.

Going from `CCCNC(=O)C1CC(=O)N(c2ccc(OCC(=O)Nc3cccc(C)c3C)cc2)C1` (stereo not given) to `CCOC(=O)c1ccc(N2C(=O)CC(N3CC(C)OC(C)C3)C2=O)cc1` (stereo not given), the “activity change, negative = inhibition” value falls from 10.2% to -3.59%.

Compared with `O=C(NCC1CCCO1)C(C(=O)c1ccccc1)n1cc(Cl)ccc1=O` (stereo not given), `O=C(CN(CC1CCCO1)C(=O)CNS(=O)(=O)c1ccccc1)NCc1ccccc1` (stereo not given) is lower in “activity change, negative = inhibition” value: 7.55% for the first, 1.85% for the second.

Going from `O=C(c1cccs1)N1CCCC(c2nc(-c3ccc(F)cc3)no2)C1` (stereo not given) to `CC(C)N(C(=O)COC(=O)c1ccccc1C(=O)N1CCN(c2ccc(F)cc2)CC1)C(C)C`, the “activity change, negative = inhibition” value rises from -1.33% to 9.33%.

Going from `CS(=O)(=O)NCc1ccc(C(=O)NCc2ccccc2)cc1` to `O=C(NCc1ccccn1)c1cc2ccccc2oc1=O`, the “activity change, negative = inhibition” value rises from -4.11% to -3.08%.

Compared with `O=C(Nc1ccccc1)N(Cc1cccnc1)Cc1ccco1`, `c1ccc(Nc2n[nH]nc2-c2ccccc2)cc1` is lower in “activity change, negative = inhibition” value: -3.39% for the first, -5.69% for the second.

Going from `CCOc1c(N2CCCCC2)c(=O)c1=O` to `CC(=O)Oc1cccc(N2C(=O)CC(Nc3ccc(N4CCOCC4)cc3)C2=O)c1` (stereo not given), the “activity change, negative = inhibition” value falls from 10.1% to -7.46%.

Compared with `NC(=S)c1ccc(C(N)=S)o1`, `COc1ccc2oc(=O)c(C(=O)O)cc2c1` is higher in “activity change, negative = inhibition” value: -5.48% for the first, -3.06% for the second.

Going from `O=C(Nc1ccccc1)N[C@H]1C[C@H](C(=O)O)Nc2cc(Cl)cc(Cl)c21` to `COC(=O)c1ccccc1NC(=O)CSc1ccccn1`, the “activity change, negative = inhibition” value rises from -2.4% to 0.234%.

First: COC(=O)c1ccc(S(=O)(=O)c2ccc(C(=O)OC)s2)s1
Second: COC(=O)c1nc(NC(=O)c2ccc(Cl)cc2)n[nH]1
The “activity change, negative = inhibition” value of the first is lower: -1.11% for the first, 1.67% for the second.

Compared with `CCNS(=O)(=O)c1ccc(NC(=O)Nc2cccc(C(F)(F)F)c2)cc1`, `O=C(CN1C(=O)CCC1=O)Nc1ccc(S(=O)(=O)N2CCOCC2)cc1` is lower in “activity change, negative = inhibition” value: 19.8% for the first, -0.675% for the second.

Going from `C=CCOc1ccc(C2/C(=C(\O)c3c(C)[nH]c(C(=O)OC)c3C)C(=O)C(=O)N2CCN(C)C)cc1` (stereo not given) to `CCCC(=O)C1=C(N(C)c2ccccc2)CC(C)(C)C(C(=O)OC)C1=O` (stereo not given), the “activity change, negative = inhibition” value falls from -1.73% to -2.7%.

Compared with `Cc1ccc(Oc2ccc(N)cc2)cc1`, `Cc1cccc(C)c1NC(=O)N1CC=C(n2c(=O)[nH]c3ccccc32)CC1` is higher in “activity change, negative = inhibition” value: -6.72% for the first, -0.392% for the second.

Compared with `COc1ccc(S(=O)(=O)N2CCCC(C(=O)N3CCN(C)CC3)C2)cc1C` (stereo not given), `Cc1noc(C)c1-c1nccc(N2CCOCC2)n1` is higher in “activity change, negative = inhibition” value: 0.3% for the first, 0.7% for the second.

Compared with `c1nnc2c3c4c(sc3ncn12)CCC4`, `CCCCn1nnnc1NCc1cc(OC)c(OC)c(OC)c1` is lower in “activity change, negative = inhibition” value: 2.4% for the first, -0.286% for the second.

Compared with `Cc1cn(C2C=CC(CO)O2)c(=O)[nH]c1=O` (stereo not given), `O=c1[nH]c(=O)n([C@H]2C[C@H](O)[C@H](CO)O2)cc1Br` is higher in “activity change, negative = inhibition” value: -3.11% for the first, -1.6% for the second.

Compared with `CCCn1c(SCC(N)=O)nnc1C(C)C`, `CCOC(=O)C(C(=O)OCC)C(C#N)c1ccccc1` (stereo not given) is higher in “activity change, negative = inhibition” value: -2.16% for the first, 14.3% for the second.

In the case of `Cn1cccc1C1(C(F)(F)F)NCCNC1=O` (stereo not given), the “activity change, negative = inhibition” value is reported as -0.082%.

`N#C/C(=C\c1ccc(O)c(O)c1)C(=O)NCc1ccccc1` was tested, and the activity change, negative = inhibition was “inactive”.
`COc1cc(C[C@H](C)N)c(OC)cc1I` was tested, and the activity change, negative = inhibition was “inactive”.
For `CC(=O)/C(C)=N\O`, the activity change, negative = inhibition was “inactive”.

First: NCCNCC1CCNCC1
Second: O=C(Cn1ccc(=O)[nH]c1=O)Nc1ccc(C(=O)O)c(O)c1
The activity change, negative = inhibition of the first is higher: -0.8% [at 5.75 µM] for the first, -5.4% [at 5.75 µM] for the second.

For `CC(C)c1cc(CN(C)C)c(O)c(C(C)(C)C)c1`, the activity change, negative = inhibition was -4.5% [at 5.75 µM].

With `O=C(Oc1cccnc1)c1cc2ccccc2oc1=O` the Potency was 10 µM (active).
